Compound activity (PubChem)
This is a sample that favours compounds with a hit; in the whole collection about 6.2% have one here.
KB-V1 MDR tox = kills drug-selected multidrug resistant KB-V1 cells; KB-V1 MDR cells viability, CellTiter-Glo, 72 h; Potency, µM (highest dose often 46.1 µM), hits mostly cytotoxic; hit rate 3.4% among 400,000; also: nearly all actives have a fitted effect of over 60% in size
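KB-V1 cells (P-gp-expressing MDR subline of KB-3-1) in phenol-red-free DMEM with 10% FBS were exposed to library compounds over a concentration series for 72 h at 37 degrees C. Viability read by CellTiter-Glo luminescence; concentration-effect curves fitted after normalization.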
ATXN viability = reduces viability in counter-screen for ATXN expression inhibitors | S2 cells (HEK-293 line with an ATXN2-luciferase reporter) viability, CellTiter-Fluor protease fluorescence, 24 h | Potency, µM (top dose mostly 56.7 µM), usual class: cytotoxic | hit rate 0.49% among 400,000 | AID 651635; also: nearly all actives have a fitted effect of over 40% in size
KB-3-1 cytotox = KB-3-1 parental cell cytotoxicity | KB-3-1 viability, CellTiter-Glo ATP luminescence, 72 h | Potency, µM (top dose mostly 46.1 µM), actives largely listed as cytotoxic | hit rate 1.4% among 400,000; also: nearly all actives have a fitted effect of over 60% in size
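Cells are dispensed, compounds pinned in, plates held at 37 °C for 72 h, then CellTiter-Glo is added and luminescence read after 10 minutes. Cell line: parental KB-3-1 in phenol-red-free DMEM, 10% FBS.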
HT1080-NT tox = kills 2HG-producing HT-1080-NT fibrosarcoma cells; hit rate 1.6% among 360,000; Potency, µM (top dose mostly 46.1 µM), usual class: cytotoxic; AID 686970; HT-1080-NT fibrosarcoma viability, CellTiter-Glo ATP luminescence, 48 h;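 also: NT is the 2HG producing partner of a matched IDH1 knockdown line; nearly all actives have a fitted effect of over 55% in size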
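Read-out is CellTiter-Glo luminescence after 10 minutes at room temperature, following 48 hours' compound treatment of HT-1080-NT cells (750 cells/well, RPMI, 5% FBS, 37 degrees C).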
ATXN2 expr inh = ATXN2 expression inhibition. Potency, µM (doses to about 57 µM), hits mostly inhibitors. HEK-293 ATXN2-luciferase reporter, luminescence, 24 h. hit rate 0.72% among 360,000; also: nearly all actives have a fitted effect of over 55% in size
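qHTS (up to 57 uM final) was run with 24 h compound exposure of reporter cells at 37 °C. Each well was multiplexed: SteadyGlo luminescence measured ATXN2-luciferase expression after a fluorogenic Gly-Phe-AFC viability readout (25 uM final).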
HT1080 IDH1KD tx = kills HT-1080 cells with IDH1 knockdown; HT-1080 IDH1 knockdown viability, ATP luminescence, 48 h; Potency, µM (titrated, usually from 46.1 µM), usual class: cytotoxic; hit rate 2% among 360,000; AID 686971
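In this qHTS, HT-1080 cells depleted of IDH1 are exposed for 48 h at 37 °C to compound titrations. Toxicity is scored from CellTiter-Glo luminescence, with DMSO as full viability and medium alone as none.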
A number is an active result; 0 = inactive; ? = inconclusive; - = no result shown. Calls follow the shape of the dose curve; as a rule, active = well fitted curve in the direction sought with a large enough effect; inconclusive = small, poorly fitted or top-dose-only effect, or another doubt; inactive = no such curve, though single readings can be large; an effect the other way counts as inactive or inconclusive.

SMILES	KB-V1 MDR tox	ATXN viability	KB-3-1 cytotox	HT1080-NT tox	ATXN2 expr inh	HT1080 IDH1KD tx
CCc1nc2ccc(C(=O)N3CCN(c4ccccc4)CC3)cc2nc1CC	0	0	0	0	0	0
COc1ccc(N(CC(=O)NCc2cccc(OC)c2)S(=O)(=O)c2c(C)noc2C)cc1	13µM	0	0	0	0	0
O=C(CN1CCN(c2ccccc2)CC1)N1CCN(c2ccccc2)CC1	21µM	?	0	0	0	0
Cc1ccc(NC(=O)CN2C(=O)CCc3cc(S(=O)(=O)N4CCOCC4)ccc32)cc1F	0	0	0	-	0	-
C=CCC[C@H](Cc1ccc(F)cc1)C(=O)OC[C@H](Cc1c[nH]c2ccccc12)NC(=O)[C@@H](CC=C)CC(=O)N[C@@H](CO)Cc1ccccc1	0	18µM	?	?	16µM	?
O=[N+]([O-])c1cccc(-c2cc(-c3cc(Br)ccc3O)[nH]n2)c1	21µM	0	21µM	?	?	?
CC1=C(c2ccc(C(C)C)cc2)S(=O)(=O)N=C1N1CCC(C(=O)NCCc2ccco2)CC1	0	0	0	-	0	-
Cc1cnc2ccccc2c1C	0	-	0	-	-	-
CCCn1c(SCC(=O)Nc2ccccc2OC)nnc1-c1ccco1	?	?	?	16µM	0	18µM
Cc1ccc(C2c3[nH]c4ccccc4c3C[C@H]3C(=O)N(c4ccccc4C(=O)NCCCN4CCOCC4)C(=O)N23)cc1 (some centres undefined)	0	?	0	?	?	29.1µM
Nc1cc(N)cc(Cc2ccccc2)c1	0	0	0	0	0	0
COc1cccc(N2CCN(C(=O)CCCCCNc3nc(=S)[nH]c4ccccc34)CC2)c1	10µM	0	0	0	-	?
Cc1cc(C)c2c(=O)cc(C(=O)NCCc3ccc(S(N)(=O)=O)cc3)oc2c1	?	0	0	-	0	-
CCCCn1c(=NC(=O)c2ccco2)c(C(=O)OCC)cc2c(=O)n3ccccc3nc21	0	0	0	0	0	0
CCOC(=O)C(=Cc1ccc(-c2ccsc2C(=O)OC)o1)C(=O)OCC	?	0	?	0	?	?
O=C(NCCc1ccccc1)c1cc(-c2cccc(Cl)c2)on1	0	0	0	-	0	-
CN(C)c1ccc(C2NC(=O)c3ccccc3N2)cc1 (centres undefined)	13µM	0	?	0	0	0
CC(C)c1ccc(NC(=O)CCc2ccccc2)cc1	7.3µM	0	?	?	0	5.8µM
CCCCCNC(=O)C(c1ccc(OC)cc1)n1c(=O)c(-c2ccco2)nc2ccccc21 (centres undefined)	18µM	-	?	26µM	-	15µM
CCc1ccc(S(=O)(=O)c2cn(CC(=O)Nc3cccc(C)c3)c3ccc(Cl)cc3c2=O)cc1	?	?	0	-	0	-
CC(=O)c1ccc(NC2=C(N3CCOCC3)C(=O)c3ccccc3C2=O)cc1	26µM	?	0	?	?	?
O=C(CSc1nc2c(sc3ccccc32)c(=O)n1Cc1ccco1)NCC1CCCO1 (centres undefined)	0	?	0	0	0	0
CNC(=O)C1CCC(Cn2c(=O)c3sccc3n(CC(=O)Nc3ccccc3)c2=O)CC1 (centres undefined)	?	0	0	-	0	-
CCCCCCCC[n+]1cccc(C(=O)N(CC)CC)c1	0	0	0	0	-	0
CCOc1ccc(C2c3c(oc4ccccc4c3=O)C(=O)N2Cc2ccc3c(c2)OCO3)cc1 (centres undefined)	0	0	0	-	0	-
COc1ccc(-c2cc(C)no2)cc1S(=O)(=O)NCc1cccc(C)c1	?	0	?	18µM	0	?
COc1ccc(C(=O)NNC2=C(C(=O)C(F)(F)F)CCC2)cc1	?	0	?	0	0	?
COc1ccc(CNCCC(c2ccc(F)cc2)c2ccc(OC(C)C)cc2)cc1OC (centres undefined)	?	?	?	23.1µM	?	?
C=CC(=O)Oc1ccc(N2Cc3ccccc3C2=O)cc1	0	32µM	0	0	-	0
